HT1080 IDH1KD tx: HT-1080 IDH1 knockdown cell toxicity (counter line). HT-1080 IDH1 knockdown viability, ATP luminescence, 48 h. Potency, µM (titrated, usually from 46.1 µM), without a hit: at the top dose activity, negative = toxicity, actives largely listed as cytotoxic. 2% of 360,000 active. AID 686971;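 also: 0% = DMSO wells and -100% = cell-free medium wells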
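Knockdown cells (IDH1KD HT-1080) received compounds 2 h after plating at 750 cells/well and were kept 48 h at 37 °C in 5% FBS RPMI. A CellTiter-Glo luminescence read gave % activity for curve fitting.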
KB-3-1 tox: KB-3-1 parental cell cytotoxicity; KB-3-1 viability, CellTiter-Glo ATP luminescence, 72 h; Potency, µM (doses to about 46.1 µM), actives largely listed as cytotoxic; 1.4% of 400,000 active; also: % is scaled to controls: 0 for no effect and ±100 for the full control effect; nearly all actives have a fitted effect of over 60% in size
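Multi-concentration cytotoxicity screen in KB-3-1 cells grown in DMEM lacking phenol red with 10% FBS. After 72 h at 37 °C with compound, ATP-dependent luminescence was recorded.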
KB-V1 cytotox: kills drug-selected multidrug resistant KB-V1 cells; KB-V1 MDR cells viability, CellTiter-Glo, 72 h; Potency, µM (titrated, usually from 46.1 µM), usual class: cytotoxic; 3.4% of 400,000 active; AID 1347076; also: % is scaled to controls: 0 for no effect and ±100 for the full control effect; nearly all actives have a fitted effect of over 60% in size
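Cells of the MDR subline KB-V1 are plated, dosed with compound at multiple concentrations, and incubated 72 h at 37 degrees C; CellTiter-Glo is then added and luminescence read after 10 min.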
HT1080NT lethal: kills 2HG-producing HT-1080-NT fibrosarcoma cells. Potency, µM (titrated, usually from 46.1 µM), without a hit: top-dose activity, negative = less viability, usual class: cytotoxic. HT-1080-NT fibrosarcoma viability, CellTiter-Glo ATP luminescence, 48 h. 1.6% of 360,000 active. AID 686970;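 also: NT is the 2HG producing partner of a matched IDH1 knockdown line; 0% = DMSO-treated cells and -100% = media-only wells without cells; nearly all actives have a fitted effect of over 55% in size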
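Fibrosarcoma NT cells, 750 per well in 5% FBS RPMI, were exposed to compound for 48 hours. Viability: CellTiter-Glo luminescence.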
SW480 rereplic: DNA re-replication induction in SW480 cells; SW480 DNA re-replication, Hoechst DNA content imaging, 48 h; Potency, µM (top dose mostly 46.1 µM), inactives show at the top dose re-replication activation, hits mostly activators; 1.8% of 340,000 active; AID 624297; also: % of control where 0% means no effect; nearly all actives have a fitted effect of over 55% in size
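DNA re-replication was detected as more nuclei of elevated Hoechst intensity after 48 hr exposure to compound (23 nL pinned per well of 250 cells).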
MCF10A rereplic: DNA re-replication induction in MCF 10a cells; 2.9% of 350,000 active; MCF 10A DNA re-replication, Hoechst nuclear intensity, 48 h; Potency, µM (titrated, usually from 46.1 µM), for inactives: top-dose activity, positive = re-replication, usual class: activators; also: % of control where 0% means no effect; nearly all actives have a fitted effect of over 50% in size
Active calls of the source: *; i = inactive; ? = inconclusive; . = no result shown; [ ] = another dose, or the depositor's remark. An excerpt weighted towards active compounds, which were near 8% of everything screened. Calls follow the shape of the dose curve; as a rule, active = well fitted curve in the direction sought with a large enough effect; inconclusive = small, poorly fitted or top-dose-only effect, or another doubt; inactive = no such curve, though single readings can be large; an effect the other way counts as inactive or inconclusive. Potency is read from the fitted curve at half-maximal effect.

SMILES | HT1080 IDH1KD tx | KB-3-1 tox | KB-V1 cytotox | HT1080NT lethal | SW480 rereplic | MCF10A rereplic
Cc1ccc2[nH]c3c(c2c1)CCC3=O | -14.6% | i | ? | 0.0% | -10.2% | -7.3%
Nc1nc(=S)[nH]c2c1C1(CCCCC1)Cc1ccccc1-2 | 4.9% | ? | 23.1µM* | 0.0% | -92.5% | 1.7%
S=C(SSC(=S)N1CCOCC1)N1CCOCC1 | 0.731µM* | i | i | 1.16µM* | . | .
Cc1onc(-c2ccccc2)c1C(=O)NC(=S)NNC(=O)c1ccc(O)cc1 | ? | ? | i | -15.4% | 16.3% | 18.7%
Cc1ccc(NC(=O)CSc2ccccc2NC(=O)c2ccccc2Cl)cc1Cl | -7.3% | ? | 3.66µM* | -6.7% | 1.5% | 14.1%
CCN(Cc1ccc(OC)c(F)c1)C(=O)C1CCCO1 (stereo not drawn) | 4.2% | i | i | 5.5% | -16.4% | -2.9%
Cc1ccc(SCCCCN2CCNCC2)cc1 | -17.2% | i | i | -20.2% | 8.2% | ?
CN(C)CCCN1C(=O)c2oc3ccc(F)cc3c(=O)c2C1c1cccnc1 (stereo not drawn) | 2.8% | i | i | 13.4% | -6.1% | 1.2%
Fc1ccc2cnc(-c3cccnc3)cc2c1 | -2.5% | i | i | -1.9% | -3.2% | 7.8%
CC(CN1CCN(CC(C)C(=O)c2ccccc2)CC1)C(=O)c1ccccc1 (stereo not drawn) | 2.1% | i | i | -5.3% | 1.6% | 7.2%
Cc1cc(Cl)ccc1OCCCC(=O)NO | 20.6µM* | ? | i | 20.6µM* | ? | 3.4%
Cc1ccc(O)c(NC(=O)c2noc3c2CCc2ccccc2-3)c1 | -0.9% | i | i | 9.5% | 14.6µM* | ?
O=C(O)Cn1c(=O)c2c3c(sc2n(Cc2ccc(Cl)cc2Cl)c1=O)CCCC3 | 3.2% | i | i | -24.9% | -0.8% | ?
CN1CCc2nc3sc(C(=O)C45CC6CC(CC(C6)C4)C5)c(N)c3cc2C1 | -0.6% | i | i | -2.6% | 20.6µM* | 9.2µM*
CCOC(=O)C1=C(C)N(c2ccccc2)C(=O)/C1=C\c1cccs1 | 5.2% | i | 18.4µM* | -0.5% | 2.6% | 0.5%
COc1cccc(C(=O)NCCS(=O)(=O)NCc2ccccn2)c1 | 3.8% | i | i | 4.2% | -16.1% | -0.7%
CN(C)S(=O)(=O)c1ccc(N2CCCC2)c(C(=O)Nc2ccccc2Br)c1 | -4.4% | i | i | 4.1% | -53.1% | 1.0%
C/C(=N\NC(=O)c1c([N+](=O)[O-])c(C)nn1C)c1ccc(NC(=O)c2ccc(C)o2)cc1 | -7.8% | i | i | -12.0% | ? | 2.1%
CCc1sc(C(=O)NCc2cc(C)n(C)n2)cc1Br | 15.8µM* | i | i | ? | ? | -2.0%
COc1ccc(S(=O)(=O)N2CCC(C(=O)c3ccc4c(c3)OCCO4)CC2)cc1 | -26.5% | ? | i | -27.7% | 2.1% | -6.0%
O=C(CSc1nnc(Cc2cccs2)n1-c1ccccc1)NCc1ccc2c(c1)OCO2 | 15.7% | i | i | 2.7% | -2.2% | 16.8%
O=C(c1c[nH]c(C(=O)N2CCN(c3ccccc3F)CC2)c1)c1cccc(Cl)c1Cl | ? | ? | 20.6µM* | 9.2µM* | ? | 3.66µM*
COc1ccc(S(=O)(=O)N2CCN(c3ccccc3)CC2)cc1OC | -2.9% | i | i | 0.4% | ? | -14.7%
COCCNC(=S)Nc1ccc2nc(N3CCCC3)cc(C)c2c1 | -19.7% | i | 16.4µM* | 5.6% | -9.5% | 26.8%
Cc1ccc(N(C(=O)Cn2nnc3ccccc32)C(C(=O)NC2CCCCC2)c2cn(C)nc2C)cc1 (stereo not drawn) | 3.0%[9.24 µM] | i | i | -18.1% | 0.6% | -4.8%
SMILES | HT1080 IDH1KD tx | KB-3-1 tox | KB-V1 cytotox | HT1080NT lethal | SW480 rereplic | MCF10A rereplic
O=C(c1cccs1)N1CCN(CCCc2ccccc2)CC1 | -0.7% | i | 11.6µM* | 27.3% | -0.7% | 12.4%
CCOC(=O)CC(=O)Nc1ncnc2c1C(c1ccccc1)c1c(ccc3ccccc13)O2 (stereo not drawn) | . | i | i | . | 0.9% | -17.6%
Cc1ccc(CN2CC34C=CC(O3)C(C(=O)NCc3ccco3)C4C2=O)cc1 (stereo not drawn) | -1.6% | i | 18.4µM* | 1.5% | -4.2% | -0.1%
CC(C)c1cccc(-c2ccc3c(c2)S(=O)(=O)c2cccc(C(=O)NCc4ccccc4Cl)c2C3=O)c1 | 3.6% | 6.51µM* | i | 14.2% | -96.6% | ?
CC(=O)c1ccc(OCCCC(=O)Nc2ccc(Cl)c(S(=O)(=O)N3CCOCC3)c2)cc1 | -17.4% | ? | i | -5.3% | 4.1% | 17.2%
COC(=O)N/N=C/c1cn(Cc2ccc(Cl)cc2Cl)c2ccccc12 | -23.6% | ? | 16.4µM* | -18.5% | ? | ?
C=C1CCC[C@]2(C)C[C@H]3OC(=O)C(CNC(C)CC)[C@H]3CC12 (stereo partly drawn) | ? | i | i | ? | 12.2% | ?
CN(C)CCN(C(=O)c1ccc2ccccc2c1)c1nc2c(F)cc(F)cc2s1 | -0.3% | i | i | 1.3% | ? | 2.4%
CCN(C[C@H]1N[C@@](CC)(C(=O)OC)[C@H]2C(=O)N(Cc3ccccc3)C(=O)[C@@H]12)C(=O)c1ccc(C(C)(C)C)cc1 | 20.6µM* | i | ? | ? | -7.6%[9.22 µM] | ?
O=C(CC1CC2CCC1C2)N1CCN(S(=O)(=O)c2ccccc2C(F)(F)F)CC1 (stereo not drawn) | 0.1% | i | i | -9.0% | -26.0% | 12.9%
COc1cc2c(C(=O)N3CCN(c4ccccc4C)CC3)c(C)oc2cc1Br | 12.1% | ? | 5.8µM* | 4.9% | 12.7% | 11.5%
CC1CCCN(C(=O)Cn2c(-c3nonc3N)nc3ccccc32)C1 (stereo not drawn) | -4.1% | i | 7.31µM* | 9.5% | -3.0% | 15.0%
CC(=O)c1ccccc1NC(=O)COc1ccc(N(C)S(=O)(=O)c2ccc(C)c(C)c2)cc1 | -9.9% | i | i | 0.8% | 6.1% | 20.6µM*
Oc1ccc(NC(=S)N=Nc2c(O)[nH]c3ccc(Br)cc23)cc1 | 20.6µM* | i | ? | ? | ? | ?
O=C(CN1C2=NCCCN2c2ccccc21)c1ccc(Cl)cc1Cl | -28.2% | ? | 13µM* | -18.0% | 30.2% | 11.0%
Cc1ccc(C)c(NS(=O)(=O)c2cc(C(=O)NCc3ccccn3)ccc2Cl)c1 | 5.0% | ? | i | 4.4% | 1.4% | 13.4%
CCOC(=O)Cn1c(S(=O)(=O)Cc2cccc(F)c2)nc(-c2ccccc2)c1-c1ccccc1 | 7.08µM* | i | 20.6µM* | -3.2% | ? | ?

Source: PubChem (National Center for Advancing Translational Sciences (NCATS))
